A selection: hits, their analogues and other compounds. The true share with any hit is near 3.7%.
BoNT-A LC inh2: BoNT/A light chain protease inhibitors, primary screen, biochemical, flow cytometry, MLPCN library; Botulinum neurotoxin type A light chain protease (Clostridium botulinum A str. ATCC 3502); inhibition, % at 10 µM; AID 588499, 2011; hit rate 0.17% among 360,000; multiplex microsphere protease substrate cleavage
MazF activator: activators of E. coli MazEF toxin-antitoxin RNase, primary screen, biochemical, fluorescence, uHTS; Endoribonuclease toxin MazF (Escherichia coli (strain K12)), P0AE70; FAM/BHQ RNA-DNA oligo cleavage fluorescence, 5 h; activation, % at 20 µM; hit rate 0.32% among 350,000; AID 504720, 2011; in the data active means activation above about 50%
Target sequence (P0AE70 whole entry, looked up): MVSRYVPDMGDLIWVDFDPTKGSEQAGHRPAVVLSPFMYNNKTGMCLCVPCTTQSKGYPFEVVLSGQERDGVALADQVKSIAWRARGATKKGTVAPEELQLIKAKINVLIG
Anthrax LF inh2: Bacillus anthracis LF protease inhibitors, primary screen, biochemical, multiplex microsphere, MLPCN library; hit rate 0.12% among 360,000; inhibition, % at 10 µM; Lethal factor (Bacillus anthracis), P15917; multiplex microsphere protease cleavage assay
BoNT-F LC inh: BoNT/F light chain protease inhibitors, primary screen, biochemical, flow cytometry, MLPCN library; Botulinum neurotoxin type F light chain protease (Clostridium botulinum); Multiplex microsphere protease cleavage assay; inhibition, % at 10 µM; hit rate 0.22% among 360,000; in the data active means inhibition above about 35%, passing the limit was not always enough; inconclusive means no clear call, values can overlap the other calls
Autofluor counter: counter-screen for toxin protease inhibitors: compound fluorescence | compound autofluorescence counterscreen, microsphere flow cytometry; hits give high values | fluorescence intensity (test concentration not listed) | hit rate 3.1% among 360,000; in the data active means fluorescence intensity above about 16000; inconclusive means no clear call, values can overlap the other calls
Large screens that a line does not name were inactive. Unless noted, no stated cut-off is given here; in the data, active means inhibition above about 30%; inconclusive means no clear call, values can overlap the other calls; inactive means below that.

FC(F)(F)c1cc(C(F)(F)F)c2ccc(N3CCN(c4ncccn4)CC3)nc2n1	Autofluor counter 23511
CC(=O)c1sc(NC(=O)CCc2ccccc2)nc1C	none
CCc1cccc(Oc2nn[nH]n2)c1	Autofluor counter 24949
Oc1ccccc1C1=NC(c2ccccc2)NC(c2ccccc2)C1 (configuration not stated)	none
N#C/C(=C\c1cccn1S(=O)(=O)c1cccc(C#N)c1)S(=O)(=O)c1ccc(F)cc1	none (no result: MazF activator)
Cc1cc(C)c(C(=O)COC(=O)[C@H](C)Nc2ccc(C(F)(F)F)cc2[N+](=O)[O-])c(C)c1	Autofluor counter 21371
CCOC(=O)N1CCN(c2cc(=O)n(-c3ccc(OCC)cc3)c(=O)[nH]2)CC1	Autofluor counter 22900
CN(C)c1ccc(N=Cc2nc(-c3ccccc3)oc2OC(=O)c2cccc(Cl)c2)cc1	MazF activator 126
O=C(Nc1ccc(Br)cc1F)c1nc[nH]c1C(=O)N1CCc2ccccc2C1	none
CCOC(=O)C1CCCN(CC(=O)Nc2cc(C)cc(C)c2)C1 (configuration not stated)	none
Cc1ccc(S(=O)(=O)Nc2ccccc2C(N)=O)cc1	Autofluor counter 17497
CCOC(=O)N1CCN(C(=O)c2ccc3c(=O)n(Cc4ccc(Cl)cc4)c(=S)[nH]c3c2)CC1	Autofluor counter 19158
CCOC(=O)N1CCC(NC(=O)C2CCN(C(=O)N3CC(C)Oc4ccccc43)CC2)CC1 (configuration not stated)	Autofluor counter 16437
COC(=O)c1ccccc1NC(=O)CN(C)Cc1ccccc1	none
Cc1ccc(C(=O)n2cc(CCN3CCS(=O)(=O)CC3)c3ccccc32)cc1	Autofluor counter 16475
CC1=C(C(=O)Nc2cc(C(=O)N3CCN(c4ccc(Cl)cc4)CC3)ccc2C)SCCO1	none
Cc1nc(NC(=O)COC(=O)C2CC2C)c(Cl)cc1Cl (configuration not stated)	none
O=C(C1CCCCC1)N1C[C@@H](O)[C@H](n2cc(C3CC3)nn2)C[C@@H]1c1ccccc1	none
Cn1c(-c2ccc(Cl)cc2)cnc1N	BoNT-A LC inh2 inconclusive, Anthrax LF inh2 inconclusive, Autofluor counter inconclusive
CC1CCCC(NC(=O)CCn2c(=O)oc3ccccc32)C1C (configuration not stated)	Autofluor counter 22573
O=C(Cc1ccccc1)Nc1c2c(nn1-c1cccc(Cl)c1)CS(=O)(=O)C2	Autofluor counter 20201
Cc1ccc2nc(C3CCN(C(=O)NCc4ccccc4)CC3)[nH]c2c1	Autofluor counter 17071
N#C/C(=C\c1ccco1)c1nc2ccccc2s1	MazF activator 54.5
Cc1ccc(Cc2c(-c3cccc(Br)c3)nc3ccc(Br)cn23)cc1	none (no result: MazF activator)
Cc1cc(C)cc(C(=O)Oc2coc(CSc3nnc(NC(=O)C4CC4)s3)cc2=O)c1	BoNT-A LC inh2 38
CCOC(=O)c1[nH]c(C)c(C(=O)Nc2cccc(Cl)c2C)c1C	Autofluor counter 19613
COc1ccc(NC(=O)N(C)C[C@H]2OCc3cnnn3CCCC(=O)N([C@@H](C)CO)C[C@H]2C)cc1	none
O=C1N=C(N2CCOCC2)S/C1=C/c1ccc(-c2ccccc2Cl)o1	MazF activator 107
O=C(Nc1ccon1)c1cc2c(s1)CCCC2	BoNT-A LC inh2 inconclusive, Autofluor counter 22744
O=C(COc1ccccc1)NCC1CCCO1 (configuration not stated)	none
O=C(CCN1C(=O)COc2ccccc21)NCCN1CCOCC1	none
COC(=O)/C=C1\NCCSC1=O	Autofluor counter 17208
Cc1cccc(NC(=O)c2cc3n(n2)C(C(F)(F)F)CC(c2ccc4c(c2)OCO4)N3)c1 (configuration not stated)	Autofluor counter 22193
CCN(C)C1CN(Cc2cn(Cc3cccc(Cl)c3)nn2)S(=O)(=O)C1 (configuration not stated)	none (no result: MazF activator)
CC(C)C(=O)Nc1ccc2oc(-c3cc(F)c(F)cc3Cl)nc2c1	Autofluor counter 24150
C/C(=N/NC(=O)c1cc(-c2cccc([N+](=O)[O-])c2)n[nH]1)c1ccc(Cl)cc1	MazF activator 56.5
CCOC(=O)c1[nH]c(C)c(C(=O)N2CCN(c3ccc(OC)cc3)CC2)c1C	none
